Source: PubChem BioAssay (National Center for Advancing Translational Sciences (NCATS))
TDP1 cell CPT = qHTS for Inhibitors of human tyrosyl-DNA phosphodiesterase 1 (TDP1): qHTS in cells in presence of CPT. chicken DT40 Tdp1-/-;hTDP1 cells + 20 nM CPT, ATP luminescence, 48 h. Potency, µM (doses to about 46.2 µM), without a hit: at the highest dose activity change, negative = growth inhibition, actives largely listed as inhibitors. 420,000 compounds, 12% hits. AID 686979, 2013; also: potency is read from the fitted curve at half-maximal effect; % is scaled to controls: 0 for no effect and ±100 for the full control effect; nearly all actives have a fitted effect of over 55% in size
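Cell growth measured by CellTiter-Glo luminescence after a minimum 48 h, 37 C compound exposure with 20 nM CPT in Tdp1-knockout DT40 cells stably expressing hTDP1, seeded 400/well; qHTS titration format.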
miR-21 act = qHTS Assay for Modulators of miRNAs and/orActivators of miR-21. Potency, µM (highest dose often 38.3 µM), for inactives: top-dose activity change, positive = activation, actives largely listed as activators. HeLa miR-21 FLuc reporter, luciferase, 48 h. 340,000 tested, under 10 active;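 also: % of control where 0% means no effect; miR-21 action dims this reporter so a rising signal means less miR-21 action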
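Luminescence from a firefly luciferase reporter carrying a miR-21 binding site downstream, stably expressed under a CMV promoter in HeLa cells that make miR-21 endogenously, reports miRNA modulation after 48 h compound exposure up to approximately 40uM final.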
uPA surface inh = qHTS for Inhibitors of Cell Surface uPA Generation; AID 540303, 2011; Potency, µM (doses to about 38.3 µM), inactives show at the top dose activity change, negative = inhibition, actives largely listed as inhibitors; cell surface uPA generation assay, qHTS; 330,000 compounds, 0.31% hits; active = well fitted inhibition curve with a large enough effect; inconclusive = small, poorly fitted or top-dose-only effect; inactive = no such curve, though single readings can be large or run the other way; tested in mouse RAW 264.7 cells; also: potency is read from the fitted curve at half-maximal effect; % is scaled to controls: 0 for no effect and ±100 for the full control effect; nearly all actives have a fitted effect of over 55% in size
TDP1 cell noCPT = qHTS for Inhibitors of human tyrosyl-DNA phosphodiesterase 1 (TDP1): qHTS in cells in absence of CPT. Potency, µM (series often up to 46.2 µM), for inactives: top-dose activity change, negative = growth inhibition, actives largely listed as inhibitors. 420,000 compounds, 15% hits. AID 686978, 2013. DT40 Tdp1-/- hTDP1 cells, no CPT, ATP luminescence, 48 h; also: potency is read from the fitted curve at half-maximal effect; % is scaled to controls: 0 for no effect and ±100 for the full control effect; nearly all actives have a fitted effect of over 55% in size
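Luminescent ATP content (CellTiter-Glo) served as the growth readout. Knockout chicken DT40 cells expressing human TDP1 were exposed to compounds without camptothecin for a minimum 48 hr at 37 °C.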
TDP1 block = qHTS Assay for Inhibitors of Tyrosyl-DNA Phosphodiesterase (TDP1) | Tyrosyl-DNA phosphodiesterase 1 (Homo sapiens), Q9NUW8 | recombinant TDP1, AlphaScreen DNA substrate cleavage | Potency, µM (top dose mostly 130 µM), without a hit: at the top dose activity change, negative = inhibition, most hits filed as inhibitors | 350,000 compounds, 0.28% hits; also: potency is read from the fitted curve at half-maximal effect; % is scaled to controls: 0 for no effect and ±100 for the full control effect; nearly all actives have a fitted effect of over 40% in size
Target sequence (Q9NUW8 whole entry, looked up): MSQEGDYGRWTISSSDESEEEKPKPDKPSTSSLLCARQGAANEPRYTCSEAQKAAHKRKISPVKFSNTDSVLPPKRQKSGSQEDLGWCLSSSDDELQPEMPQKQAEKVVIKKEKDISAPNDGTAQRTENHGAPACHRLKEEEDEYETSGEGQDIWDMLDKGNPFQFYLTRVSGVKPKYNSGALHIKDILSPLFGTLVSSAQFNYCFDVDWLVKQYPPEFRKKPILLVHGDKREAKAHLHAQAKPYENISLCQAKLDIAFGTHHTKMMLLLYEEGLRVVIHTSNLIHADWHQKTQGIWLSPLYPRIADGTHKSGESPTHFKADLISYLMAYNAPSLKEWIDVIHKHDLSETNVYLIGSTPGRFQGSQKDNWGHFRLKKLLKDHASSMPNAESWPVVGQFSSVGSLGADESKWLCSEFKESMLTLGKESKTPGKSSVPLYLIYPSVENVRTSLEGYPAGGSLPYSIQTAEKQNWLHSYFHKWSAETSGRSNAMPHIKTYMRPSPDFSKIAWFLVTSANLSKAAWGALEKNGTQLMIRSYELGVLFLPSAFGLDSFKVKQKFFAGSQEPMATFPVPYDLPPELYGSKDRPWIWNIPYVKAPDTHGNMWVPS
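Here, a 5' biotin and 3' phosphotyrosine-FITC DNA oligonucleotide reports Tdp1 activity: intact substrate bridges AlphaScreen beads, while cleavage leaves a 3' phosphate and drops signal. All incubations at room temperature.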
The depositor's hits bear a star; ? = inconclusive; · = no result shown; [ ] = another dose, or the depositor's remark. Compounds with a hit are over-represented: about 16% of the library has one in this group of screens. Unless noted, calls follow the shape of the dose curve; as a rule, active = well fitted curve in the direction sought with a large enough effect; inconclusive = small, poorly fitted or top-dose-only effect, or another doubt; inactive = no such curve, though single readings can be large; an effect the other way counts as inactive or inconclusive.

SMILES | TDP1 cell CPT | miR-21 act | uPA surface inh | TDP1 cell noCPT | TDP1 block
COc1ccc(C(C)=O)cc1CSc1nc2ccccc2c(=O)n1-c1cccc(C)c1 | 18.4µM* | -9.9% | -0.6% | 18.4µM* | 4.6%
CCOc1ccc(OCCC(=O)N(CCC2=CCCCC2)c2c(N)n(Cc3ccccc3)c(=O)[nH]c2=O)cc1 | 16.4µM* | · | -2.7% | ? | 4.3%
COc1cc(/C=C/C(=O)OCC(=O)Nc2ccc3[nH]c(=O)[nH]c3c2)ccc1OC(F)F | -5.9% | · | · | -6.7% | ·
Cc1ccc(F)cc1NC(=O)CSc1nc(Nc2ccccc2)nc(N2CCOCC2)n1 | ? | 0.9% | 4.3% | ? | 4.3%
Cc1ccc(-c2nc(CCNC(=O)c3ccco3)cs2)cc1 | 2.1% | · | -2.6% | ? | 3.4%
CC1CCN(Cc2nc3c(c(=O)n(C)c(=O)n3C)n2CCCc2ccccc2)CC1 | ? | -1.4% | -0.1% | 16.4µM* | 0.0%
CC(C)N(Cc1ccccc1)C(=O)c1ccc2c(c1)OCO2 | -4.7% | -1.8% | -0.6% | -13.6% | 2.1%
Nc1ncnc2c1ncn2[C@H]1CC[C@@H](CO)O1 | 1.64µM* | · | 5.7% | 2.91µM* | 4.5%
Cc1cc(O)cc(O)c1/C=N/NC(=O)c1ccc2c(c1)OCCO2 | 5.8µM* | · | · | 6.51µM* | ·
COc1ccc(N2C(=O)N3[C@H](c4ccc(Br)cc4)[C@@H]4C(=O)N(C(C)(C)C)C(=O)[C@@H]4[C@]3(Cc3ccccc3)C2=O)cc1 | -8.3% | 1.8% | 0.2% | -12.1% | ·
COc1ccc(N=Cc2ccccc2O)cc1 | -6.6% | · | -10.1% | -7.2% | ·
COC(=O)c1ccc(S(=O)(=O)c2ccc([N+](=O)[O-])cc2)cc1 | ? | -9.5% | -15.1% | -27.8% | ·
Nc1c(C(=O)CSc2nccn2-c2cccc(F)c2)c(=O)[nH]c(=O)n1C1CC1 | -1.3% | · | 14.7% | -9.3% | 1.8%
Cc1ccc(C(=O)N/C(=C\c2ccc(-c3ccc(Br)cc3)o2)C(=O)NCCCN(C)C)cc1 | 4.61µM* | ? | ? | 3.26µM* | 6.0%
Cc1ccc(-c2nnc(Nc3ccc(C(=O)N(C)C)cc3)c3ccccc23)cc1S(=O)(=O)N(C)C | 23.1µM* | 10.9% | · | 10.3µM* | -4.0%[12.3 µM]
COc1ccc(S(=O)(=O)c2c(Nc3c(C)cccc3C)sc(C(=O)c3ccc4c(c3)OCO4)c2N)cc1 | 5.17µM* | 22.2% | · | 2.91µM* | 0.6%
O=C(O)Cc1ccc2c(c1)N(S(=O)(=O)c1cccc(C(F)(F)F)c1)CC(C(=O)O)O2 (configuration not stated) | 1.1% | -2.6% | -2.9% | -1.2% | 3.8%
COc1cc2[nH]c(-c3cccc(F)c3)cc(=O)c2cc1OC | ? | 13.1% | ? | ? | 3.9%
COC(=O)c1sccc1OCc1cccc(OC)c1 | 7.2% | -11.8% | -6.8% | -23.9% | -1.2%
O=C(NC(Cc1ccccc1)C(=O)N1CCN(c2ccc(F)cc2)CC1)c1ccccc1 (configuration not stated) | ? | · | · | 25.9µM* | ·
Cc1cccc(N2CCN(C(=O)c3[nH]c(C(F)(F)F)nc3-c3ccccc3)CC2)c1C | 1.3µM* | · | · | 1.3µM* | ·
CC(=O)c1c(C)nc2nc(-c3ccccc3)nn2c1C | -4.5% | -45.5% | · | -8.4% | -0.6%
COc1ccc(N2C(=S)N=C(Nc3cccc(C)c3)C23CCCCC3)cc1 | 6.51µM* | -1.9% | -3.5% | -26.0% | -5.1%
Cc1nc2ccccc2cc1C(=O)O | -0.9% | 0.0% | 4.8% | 4.3% | 4.7%
Cc1ccc(C2CC(=O)c3cnc(NC(=O)c4ccco4)nc3C2)cc1 (configuration not stated) | -23.4% | -7.1% | -4.3% | ? | 3.1%
O=C(/C=C/c1cc(Br)ccc1O)c1ccco1 | 6.51µM* | ? | -14.6% | 2.59µM* | ·
Cc1cc(=O)c2c(O)c3c(O)cc(O)c4c5c(O)cc(O)c6c(O)c7c(=O)cc(C)c8c1c2c(c34)c(c65)c78 | 16.4µM* | · | · | 8.2µM* | 20.7%
